40 molecules from PubChem BioAssay (NCI) can be followed below.

This is part of a sample that, as a whole, favours compounds with a hit. Of some 83,000 tested, about 20% had one in any assay.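 For each line, cells grew in 96-well plates with the test compound present at a single concentration for 48 hours.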 Activity calls are given as the source filed them. Rule for the calls: active = growth percent below 10; inactive = the rest.

The subject of one experiment is NCI-H460 lung. Briefly: NCI-60 one-dose screen, 48 h (100 = growth as untreated, 0 = no growth, -100 = all killed). Particulars: 10 µM unless noted.
On to `CC1Cc2c(Cl)ncnc2N(C)c2ccc(F)cc21` (stereo not given), for which the growth was 108% (inactive).

In the case of `N#CC1=C(N)Oc2c(sc3c(Br)cccc23)C1c1ccc(F)cc1` (stereo not given), the growth is 9.57% (active).

Take `COc1ccc(/C(C)=C(/c2ccc(OCCCN(C)C)cc2)c2ccc(OC(=O)Cc3ccccc3)cc2)cc1`: the growth was 70.8% (inactive).

As to `O=C1Nc2ccccc2[C@]12CC(c1ccccc1)=NN2`, the growth was 21.5% (inactive).

Consider `CN(CCOc1ccc(C#N)cc1)CCOc1ccc(C#N)cc1`, for which the growth is 120% (inactive).

For `Cc1ccc(Sc2nnc(/N=C3\C(=O)Nc4ccccc43)s2)cc1`, the growth was 104% (inactive).

In the case of `Cn1cc(-c2nonc2-c2c[nH]c3ccc(Br)cc23)c2cc(Br)ccc21`, the growth is 13.3% (inactive).

As to `Cc1ccc(NC(=S)NNC(=S)NNc2ccccc2)cc1C`, the growth was 96.3% (inactive).

For the molecule `COc1ccc(-c2csc(N(C(=O)N3CCN(c4cc5c(cc4F)c(=O)c(C(=O)O)cn5C4CC4)CC3)c3ccccc3)n2)cc1`, the growth was 3.65% (active).

On to `O=[N+]([O-])c1ccc(N/N=C(/C(=N/Nc2ccc([N+](=O)[O-])cc2)c2ccccc2)c2ccccc2)cc1`, for which the growth is 46.2% (inactive).

For `CCCCCCCCn1ccc2cc(NC(=O)CN3CCN(c4nc(C)cc(Cl)n4)CC3)ccc21`, the growth was 100% (inactive).

Consider `COc1ccc(-c2cc(-c3ccc(Cl)cc3)c(C#N)c(=O)n2CCCCC(=O)Nc2ccccc2N)cc1`, for which the growth is 37.6% (inactive).

As to `CCOC(=O)c1c2c(n3ccc(C)cc13)C(=O)c1ccccc1C2=O`, the growth was 58.7% (inactive).

In the case of `COc1ccc(-c2nc3c(c(-c4ccccc4)nn3-c3ccccc3)c(-c3ccc(N4CCN(C)CC4)cc3)c2C#N)cc1`, the growth was 101% (inactive).

As to `Cc1ccc(-n2c(=S)[nH]c3sc4c(c3c2=O)CCC(=O)C4)cc1`, the growth was 17.2% (inactive).

As for `COc1cc(-c2cc(-c3ccc(N(C)C)cc3)nc(N3CCC(O)CC3)c2C#N)cc(OC)c1OC`, the growth is -27.9% (active).

Regarding `O=Cc1ccc([N+](=O)[O-])s1`, the growth is 106% (inactive).

Take `CC1=NN(c2nc(SCC(=O)Nc3nc4ccc(C)cc4s3)nc(-c3ccccc3)c2C#N)C(=O)C1`: the growth is 100% (inactive).

For `O=C(CSc1nc(-c2ccccc2)[nH]c1S(=O)(=O)c1ccccc1)NC1CC1`, the growth is 102% (inactive).

As to `Nc1ncnc2c1N=C(c1ccc3c(c1)OCO3)CC(c1cccc(Nc3ccnc4cc(Cl)ccc34)c1)N2` (stereo not given), the growth was 59.8% (inactive).

As to `O=C(CN1C(=O)CCC1=O)Nc1ncc(Cc2ccc(F)cc2)s1`, the growth is 106% (inactive).

With `Cn1cc(-c2csc(-c3ccc(Cl)cc3)n2)c2cccnc21`, the growth was -16.4% [100 µM] (active).

`CN(Cc1ccc(C(F)(F)F)cc1)CC(O)C(=O)Nc1ccc(Cl)cc1` (stereo not given): the growth was 18.3% (inactive).

In the case of `CCCCCOc1ccc(C(=O)/C(Br)=C/C(=O)O)cc1`, the growth is 103% (inactive).

Regarding `CCN(CC)CCCN1C(=O)c2c(c(C)c3c(oc4cc(O)ccc43)c2C)C1=O`, the growth is -24.6% (active).

Take `CCOP(=O)(OCC)c1nc(-c2ccccc2)oc1NCc1cccnc1`: the growth was 107% (inactive).

With `O=C(CCC(=O)N/N=C/c1ccccc1O)N/N=C/c1ccccc1O`, the growth is 44.4% (inactive).

Consider `S=C(Nc1ccc(-c2nc(N3CCOCC3)c3cccn3n2)cc1)Nc1cccnc1`, for which the growth is 43.2% (inactive).

Turning to `N#Cc1c(N)nnn1Cc1cc(=O)oc2c1ccc1ccccc12`, the growth is 101% (inactive).

Take `Fc1ccc2[nH]cc(-c3nonc3-c3c[nH]c4ccc(Br)cc34)c2c1`: the growth was 1.22% (active).

Consider `O=Nc1c(-c2c(O)[nH]c3ncccc23)[nH]c2ccccc12`, for which the growth is 52.2% (inactive).

Consider `Fc1cccc(CNc2c3ccccc3nc3ccccc23)c1F`, for which the growth was 48% (inactive).

Regarding `CCn1c(=S)sc2c(Nc3ccc(F)cc3)nc(-c3cccnc3)nc21`, the growth was 64.5% (inactive).

`CC(C)(C)n1cc(-c2ccnc(NCCNS(=O)(=O)c3cccc(F)c3)c2)c(-c2ccccc2)n1`: the growth was 90.7% (inactive).

Turning to `Cc1cc2c(O)c(-c3cc(Cl)ccc3Cl)c3sc(=O)oc3c2cc1C`, the growth was 34.4% (inactive).

`Fc1ccc(-c2nn(-c3ccccc3)cc2-c2nc3ccccc3o2)cc1`: the growth was 37.5% (inactive).

For `OB(O)c1cccc(-c2nc3ccc4[nH]ncc4c3c3c2CCCC3)c1`, the growth is 32.6% (inactive).

As for `O=C(CSc1nc2ccc([N+](=O)[O-])cc2[nH]1)Nc1ccc(F)cc1`, the growth is 56.8% (inactive).

In the case of `CNC(=O)c1c(NC(=O)c2ccc(C(F)(F)F)cc2)sc2c1CCC(=O)C2`, the growth is 4.57% (active).

Turning to `N#Cc1cccc(NC(=O)c2oc3ccccc3c2-c2cnn(-c3ccccc3)c2)c1`, the growth was 84.3% [50 µM] (inactive).

For another experiment, the system named is HOP-92 NSCLC. The experiment is described as above. The settings on record: 10 µM unless noted.
Take `CC1Cc2c(Cl)ncnc2N(C)c2ccc(F)cc21` (stereo not given): the growth was 65.8% (inactive).

On to `N#CC1=C(N)Oc2c(sc3c(Br)cccc23)C1c1ccc(F)cc1` (stereo not given), for which the growth is 41% (inactive).

With `COc1ccc(/C(C)=C(/c2ccc(OCCCN(C)C)cc2)c2ccc(OC(=O)Cc3ccccc3)cc2)cc1`, the growth is 50.5% (inactive).

As to `O=C1Nc2ccccc2[C@]12CC(c1ccccc1)=NN2`, the growth is 30.8% (inactive).

Take `CN(CCOc1ccc(C#N)cc1)CCOc1ccc(C#N)cc1`: the growth is 63.3% (inactive).

Regarding `Cc1ccc(Sc2nnc(/N=C3\C(=O)Nc4ccccc43)s2)cc1`, the growth was 96.4% (inactive).

As for `Cn1cc(-c2nonc2-c2c[nH]c3ccc(Br)cc23)c2cc(Br)ccc21`, the growth was 55.6% (inactive).

`Cc1ccc(NC(=S)NNC(=S)NNc2ccccc2)cc1C`: the growth was 55.4% (inactive).

Turning to `COc1ccc(-c2csc(N(C(=O)N3CCN(c4cc5c(cc4F)c(=O)c(C(=O)O)cn5C4CC4)CC3)c3ccccc3)n2)cc1`, the growth is -18.1% (active).

In the case of `O=[N+]([O-])c1ccc(N/N=C(/C(=N/Nc2ccc([N+](=O)[O-])cc2)c2ccccc2)c2ccccc2)cc1`, the growth is 107% (inactive).

For `CCCCCCCCn1ccc2cc(NC(=O)CN3CCN(c4nc(C)cc(Cl)n4)CC3)ccc21`, the growth is 79.3% (inactive).

Regarding `COc1ccc(-c2cc(-c3ccc(Cl)cc3)c(C#N)c(=O)n2CCCCC(=O)Nc2ccccc2N)cc1`, the growth is -3.51% (active).

`CCOC(=O)c1c2c(n3ccc(C)cc13)C(=O)c1ccccc1C2=O`: the growth was 87.8% (inactive).

As to `COc1ccc(-c2nc3c(c(-c4ccccc4)nn3-c3ccccc3)c(-c3ccc(N4CCN(C)CC4)cc3)c2C#N)cc1`, the growth was 83.2% (inactive).

On to `Cc1ccc(-n2c(=S)[nH]c3sc4c(c3c2=O)CCC(=O)C4)cc1`, for which the growth was 57% (inactive).

Regarding `COc1cc(-c2cc(-c3ccc(N(C)C)cc3)nc(N3CCC(O)CC3)c2C#N)cc(OC)c1OC`, the growth is -25% (active).

On to `O=Cc1ccc([N+](=O)[O-])s1`, for which the growth is 103% (inactive).

On to `CC1=NN(c2nc(SCC(=O)Nc3nc4ccc(C)cc4s3)nc(-c3ccccc3)c2C#N)C(=O)C1`, for which the growth was 85% (inactive).

Consider `O=C(CSc1nc(-c2ccccc2)[nH]c1S(=O)(=O)c1ccccc1)NC1CC1`, for which the growth is 89.6% (inactive).

Regarding `Nc1ncnc2c1N=C(c1ccc3c(c1)OCO3)CC(c1cccc(Nc3ccnc4cc(Cl)ccc34)c1)N2` (stereo not given), the growth is 26.6% (inactive).

In the case of `O=C(CN1C(=O)CCC1=O)Nc1ncc(Cc2ccc(F)cc2)s1`, the growth was 99.9% (inactive).

`Cn1cc(-c2csc(-c3ccc(Cl)cc3)n2)c2cccnc21`: the growth was -69.2% [100 µM] (active).

Regarding `CN(Cc1ccc(C(F)(F)F)cc1)CC(O)C(=O)Nc1ccc(Cl)cc1` (stereo not given), the growth was -0.362% (active).

In the case of `CCCCCOc1ccc(C(=O)/C(Br)=C/C(=O)O)cc1`, the growth is 99.2% (inactive).

With `CCN(CC)CCCN1C(=O)c2c(c(C)c3c(oc4cc(O)ccc43)c2C)C1=O`, the growth is 93.7% (inactive).

Take `CCOP(=O)(OCC)c1nc(-c2ccccc2)oc1NCc1cccnc1`: the growth was 114% (inactive).

As for `O=C(CCC(=O)N/N=C/c1ccccc1O)N/N=C/c1ccccc1O`, the growth is 57.1% (inactive).

As for `S=C(Nc1ccc(-c2nc(N3CCOCC3)c3cccn3n2)cc1)Nc1cccnc1`, the growth was -3.48% (active).

In the case of `N#Cc1c(N)nnn1Cc1cc(=O)oc2c1ccc1ccccc12`, the growth is 87.8% (inactive).

With `Fc1ccc2[nH]cc(-c3nonc3-c3c[nH]c4ccc(Br)cc34)c2c1`, the growth is 22.4% (inactive).

For the molecule `O=Nc1c(-c2c(O)[nH]c3ncccc23)[nH]c2ccccc12`, the growth was 54% (inactive).

As for `Fc1cccc(CNc2c3ccccc3nc3ccccc23)c1F`, the growth is 2.67% (active).

For the molecule `CCn1c(=S)sc2c(Nc3ccc(F)cc3)nc(-c3cccnc3)nc21`, the growth is 18.4% (inactive).

`CC(C)(C)n1cc(-c2ccnc(NCCNS(=O)(=O)c3cccc(F)c3)c2)c(-c2ccccc2)n1`: the growth is 3.59% (active).

As for `Cc1cc2c(O)c(-c3cc(Cl)ccc3Cl)c3sc(=O)oc3c2cc1C`, the growth was -15.5% (active).

As to `Fc1ccc(-c2nn(-c3ccccc3)cc2-c2nc3ccccc3o2)cc1`, the growth is 91.2% (inactive).

With `OB(O)c1cccc(-c2nc3ccc4[nH]ncc4c3c3c2CCCC3)c1`, the growth is 47.6% (inactive).

As to `O=C(CSc1nc2ccc([N+](=O)[O-])cc2[nH]1)Nc1ccc(F)cc1`, the growth is -6.84% (active).

Take `CNC(=O)c1c(NC(=O)c2ccc(C(F)(F)F)cc2)sc2c1CCC(=O)C2`: the growth is -35.8% (active).

`N#Cc1cccc(NC(=O)c2oc3ccccc3c2-c2cnn(-c3ccccc3)c2)c1`: the growth is -23.3% [50 µM] (active).
